Results on eight molecules are retold here after PubChem BioAssay (NCATS).

Inconclusive results are not listed. The source made the active and inactive calls. Unless noted, calls come from the whole dose curve; as a rule, active = well fitted curve in the direction sought with a large enough effect; inconclusive = small, poorly fitted or top-dose-only effect, or another doubt; inactive = no such curve, though single readings can be large; an effect the other way counts as inactive or inconclusive.

Assay [1] has as its target Atrial natriuretic peptide receptor 1 (Homo sapiens) (UniProt P16066). In words: Natriuretic polypeptide receptor (hNpr1) antagonism - Pilot screen (AID 1347049; calls by dose curve;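 note: agonist-evoked cGMP luminescence read 20 min after hNppA addition; series mostly up to about 58 µM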). Put shortly:
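HEK293 cells co-expressing hNpr1 and the GloSensor pGS-40F cGMP luciferase sensor were preloaded with 2% GloSensor reagent for 2 h. Compounds were added for 30 min at room temperature, then cells were stimulated with 0.1 nM hNppA for 20 min before luminescence readout.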

Assay [2] has as its target Atrial natriuretic peptide receptor 2 (Homo sapiens) (UniProt P20594). As to the kind of experiment: Natriuretic polypeptide receptor (hNpr2) antagonism - Pilot subtype selectivity assay (AID 1347050; calls by dose curve). Put shortly: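 cGMP-sensor HEK293/hNpr2 cells; 2% GloSensor reagent 2 h RT; compounds 30 min; baseline luminescence read; 1 nM hNppC agonist 20 min RT; final luminescence read by CCD camera. Antagonism = reduced post-agonist signal.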

Assay [3] can be described thus: NS1 protein of Zika virus - qHTS assay to identify small molecule inhibitors in human HEK 293 cells (AID 1347053). Note: series mostly up to about 46 µM; nearly all actives have a fitted effect of over 55% in size. Put shortly: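 HEK 293; 20 h pre-culture, 37 C/5% CO2; cpd 1 h pre-infection; ZIKV MR766, MOI = 0.5, 24 h, 37 C; TR-FRET NS1 readout (two anti-NS1 Abs); norm. to no-virus vs infected.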
The target of assay [4] is T1, Tyrosine-protein phosphatase non-receptor type substrate 1 (Homo sapiens) + Leukocyte surface antigen CD47 (Homo sapiens) (UniProt P78324+Q08722). In words: CD47-SIRPalpha protein protein interaction - LANCE assay qHTS validation (AID 1347057; active = well fitted curve in the direction sought with a large enough effect in the signal ratio, with a control signal flat, not every such curve was filed as active; the % refers to the signal ratio; note: series mostly up to about 38 µM). In short, it runs like this: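 First, His-tagged CD47 and Eu-labelled anti-His antibody met the compound for 30 min; next, site-specifically biotinylated SIRPalpha was added for 30 min; finally streptavidin-APC was added before reading the TR-FRET ratio.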

The target in assay [5] is T1, Tyrosine-protein phosphatase non-receptor type substrate 1 (Homo sapiens) + Leukocyte surface antigen CD47 (Homo sapiens). As to the kind of experiment: CD47-SIRPalpha protein protein interaction - HTRF assay qHTS validation (AID 1347058; active = well fitted curve in the direction sought with a large enough effect in the signal ratio, not every such curve was filed as active; the % refers to the signal ratio; note: series mostly up to about 38 µM). Put shortly: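 TR-FRET read (Ch1/Ch2 ratio) of soluble extracellular CD47 and Avi-biotinylated SIRPalpha domains in PBS pH 7.4 with 0.05% IGEPAL; 7-point compound titration. Sequential 30 min room-temperature steps; non-biotinylated SIRPalpha as control inhibitor.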

Assay [6] has the same target. In words: CD47-SIRPalpha protein protein interaction - Alpha assay qHTS validation (AID 1347059).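 Note: bead proximity luminescence from CD47 binding SIRPalpha after compound preincubation with SIRPalpha.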 Put shortly:
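Soluble extracellular domains: Avi-tag biotinylated SIRPalpha (25 nM) preincubated 30 min RT with compound, then 6His-CD47 (12.5 nM) 30 min; Ni-NTA acceptor and streptavidin donor beads (10 ug/mL) 30 min, AlphaScreen read. PBS pH 7.4, 0.05% IGEPAL.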

For assay [7], the target named is Parathyroid hormone/parathyroid hormone-related peptide receptor (Homo sapiens) (UniProt Q03431). As to the kind of experiment: qHTS for PTHR1 Agonists: Optimization Screen against the NCGC LOPAC library (AID 1347079).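 Note: GloSensor cAMP luminescence in HEK-293 GP2 cells expressing human PTHR1 with IBMX.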 Put shortly: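 Compounds were tested across a qHTS titration. PTHR1-expressing GP2 cells report cAMP rises via GloSensor luminescence after 1 hr compound exposure at 37C with IBMX present.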

The nature of assay [8]: qHTS of pediatric cancer cell lines to identify multiple opportunities for drug repurposing: Primary screen for TC32 cells (AID 1347089). Note: nearly all actives have a fitted effect of over 60% in size. Put shortly:
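TC32 cells, 500-1,000/well in growth medium, compound-treated 48 h at 37 °C; viability from CellTiter-Glo luminescence. Primary screen: MIPE 11-point (0.78 nM–46 µM final), NPC 8-point (0.59 nM–46 µM final); confirmatory at 11-point dilutions.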

Assay [9] is described as follows: qHTS of pediatric cancer cell lines to identify multiple opportunities for drug repurposing: Primary screen for DAOY cells (AID 1347090). Note: series mostly up to about 46 µM; nearly all actives have a fitted effect of over 55% in size. In short, it runs like this: (§1)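 Eight- or eleven-point concentration series, 48 h treatment at 37 degrees C in growth media; readout CellTiter-Glo luminescence. Potency and efficacy were taken from the concentration-response curves.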

A short description of assay [10]: qHTS of pediatric cancer cell lines to identify multiple opportunities for drug repurposing: Primary screen for SJ-GBM2 cells (AID 1347091). Put shortly: as §1
Assay [11] in a line: qHTS of pediatric cancer cell lines to identify multiple opportunities for drug repurposing: Primary screen for A673 cells (AID 1347092). Note: nearly all actives have a fitted effect of over 45% in size. Note: potency is the fitted concentration of half-maximal effect. In short, it runs like this: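 A673 cells (500-1,000 cells/well) were treated 48 hours at 37 degrees C with compounds at 11-point (0.78 nM to 46 µM) or 8-point (0.59 nM to 46 µM) dilutions. Viability read by CellTiter-Glo luminescence; concentration-response curves fitted.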

The nature of assay [12]: qHTS of pediatric cancer cell lines to identify multiple opportunities for drug repurposing: Primary screen for SK-N-MC cells (AID 1347093). Note: series mostly up to about 46 µM. Put shortly: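 Metabolically active cells were quantified by ATP-dependent luminescence (CellTiter-Glo, 15 min at room temperature) following 48 h treatment. Cells had been plated at 500-1,000 per well and settled for 5 h beforehand.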

Assay [13] can be described thus: qHTS of pediatric cancer cell lines to identify multiple opportunities for drug repurposing: Primary screen for BT-37 cells (AID 1347094). Note: potency is the fitted concentration of half-maximal effect. In short, it runs like this: (§2)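 Cells plated at 500-1,000/well in growth medium, compounds added after 5 h. MIPE tested at 11 points (from 0.78 nM), NPC at 8 points (from 0.59 nM). CellTiter-Glo luminescence after 48 h; concentration-response curves from primary screen.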

A short description of assay [14]: qHTS of pediatric cancer cell lines to identify multiple opportunities for drug repurposing: Primary screen for NB-EBc1 cells (AID 1347095). Note: potency is the fitted concentration of half-maximal effect. In short, it runs like this: as §2
The nature of assay [15]: qHTS of pediatric cancer cell lines to identify multiple opportunities for drug repurposing: Primary screen for U-2 OS cells (AID 1347096). Note: nearly all actives have a fitted effect of over 50% in size. In short, it runs like this: (§3)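 Cells (500-1,000/well) in growth media were settled 5 h at 37 degrees C, then given compounds for 48 h. Viability was read as CellTiter-Glo luminescence. Primary runs used MIPE at 11 points (0.78 nM-46 µM) and NPC at 8 points (0.59 nM-46 µM); follow-ups used 11 points.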

Assay [16] can be described thus: qHTS of pediatric cancer cell lines to identify multiple opportunities for drug repurposing: Primary screen for Saos-2 cells (AID 1347097). Note: nearly all actives have a fitted effect of over 40% in size. Note: potency is the fitted concentration of half-maximal effect. Put shortly: as §2
Assay [17] is described as follows: qHTS of pediatric cancer cell lines to identify multiple opportunities for drug repurposing: Primary screen for SK-N-SH cells (AID 1347098). Note: nearly all actives have a fitted effect of over 65% in size. Note: potency is the fitted concentration of half-maximal effect. Put shortly:
(§4)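 Cells (500-1,000/well) rested 5 h, then received compounds for 48 h; metabolically active cells were measured by CellTiter-Glo luminescence. Final concentrations spanned up to 46 µM (MIPE, 11-point) or 0.59 nM-46 µM (NPC, 8-point) in primary screens, 11-point in follow-ups.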

Assay [18] is described as follows: qHTS of pediatric cancer cell lines to identify multiple opportunities for drug repurposing: Primary screen for NB1643 cells (AID 1347099). Note: nearly all actives have a fitted effect of over 50% in size. Put shortly: as §2
Assay [19] in a line: qHTS of pediatric cancer cell lines to identify multiple opportunities for drug repurposing: Primary screen for LAN-5 cells (AID 1347100). Put shortly:
as §3

Assay [20] is described as follows: qHTS of pediatric cancer cell lines to identify multiple opportunities for drug repurposing: Primary screen for BT-12 cells (AID 1347101). Note: nearly all actives have a fitted effect of over 25% in size. Note: potency is the fitted concentration of half-maximal effect. Put shortly:
as §4

Sequence of Atrial natriuretic peptide receptor 2 (Homo sapiens) (P20594 whole entry, looked up): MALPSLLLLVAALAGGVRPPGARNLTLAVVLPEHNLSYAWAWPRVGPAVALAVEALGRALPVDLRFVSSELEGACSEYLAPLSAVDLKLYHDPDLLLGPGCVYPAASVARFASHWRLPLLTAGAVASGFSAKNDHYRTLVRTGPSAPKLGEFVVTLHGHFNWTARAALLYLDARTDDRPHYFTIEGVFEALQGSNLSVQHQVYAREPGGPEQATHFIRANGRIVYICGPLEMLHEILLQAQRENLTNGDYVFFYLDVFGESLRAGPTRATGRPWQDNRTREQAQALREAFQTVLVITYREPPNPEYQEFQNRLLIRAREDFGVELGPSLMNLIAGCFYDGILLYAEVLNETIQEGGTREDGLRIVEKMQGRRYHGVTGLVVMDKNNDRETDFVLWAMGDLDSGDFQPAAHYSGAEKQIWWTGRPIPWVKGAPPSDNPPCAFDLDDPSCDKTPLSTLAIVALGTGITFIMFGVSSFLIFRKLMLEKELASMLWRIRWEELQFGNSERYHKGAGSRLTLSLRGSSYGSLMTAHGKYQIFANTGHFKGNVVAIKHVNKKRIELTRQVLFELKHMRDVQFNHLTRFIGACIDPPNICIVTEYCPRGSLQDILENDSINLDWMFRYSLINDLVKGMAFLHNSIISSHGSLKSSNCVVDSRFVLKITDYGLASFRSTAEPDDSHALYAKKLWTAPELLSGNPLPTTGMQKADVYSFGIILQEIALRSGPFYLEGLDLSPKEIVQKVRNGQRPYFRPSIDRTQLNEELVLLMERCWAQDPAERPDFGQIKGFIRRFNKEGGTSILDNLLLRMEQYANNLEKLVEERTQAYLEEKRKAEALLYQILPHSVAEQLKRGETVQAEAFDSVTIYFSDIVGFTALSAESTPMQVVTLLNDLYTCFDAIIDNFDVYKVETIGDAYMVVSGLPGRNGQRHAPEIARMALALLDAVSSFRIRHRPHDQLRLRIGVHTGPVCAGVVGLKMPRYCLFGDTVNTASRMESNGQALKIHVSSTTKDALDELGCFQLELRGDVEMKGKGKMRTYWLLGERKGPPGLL
T1 sequence (P78324 whole entry, looked up): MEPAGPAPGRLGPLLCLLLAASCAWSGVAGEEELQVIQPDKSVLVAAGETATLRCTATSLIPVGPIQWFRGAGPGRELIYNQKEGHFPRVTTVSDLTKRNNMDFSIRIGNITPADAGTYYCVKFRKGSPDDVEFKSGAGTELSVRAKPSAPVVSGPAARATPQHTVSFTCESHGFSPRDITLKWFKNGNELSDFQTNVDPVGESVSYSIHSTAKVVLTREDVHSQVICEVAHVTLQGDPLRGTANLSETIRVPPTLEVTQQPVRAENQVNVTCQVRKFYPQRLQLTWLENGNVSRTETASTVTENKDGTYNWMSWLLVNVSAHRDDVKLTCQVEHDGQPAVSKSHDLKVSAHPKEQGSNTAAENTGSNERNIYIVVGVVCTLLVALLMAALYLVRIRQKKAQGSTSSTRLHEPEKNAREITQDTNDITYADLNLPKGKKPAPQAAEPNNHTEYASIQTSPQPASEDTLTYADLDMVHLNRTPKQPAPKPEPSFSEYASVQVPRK
T1 sequence (Q08722 whole entry, looked up): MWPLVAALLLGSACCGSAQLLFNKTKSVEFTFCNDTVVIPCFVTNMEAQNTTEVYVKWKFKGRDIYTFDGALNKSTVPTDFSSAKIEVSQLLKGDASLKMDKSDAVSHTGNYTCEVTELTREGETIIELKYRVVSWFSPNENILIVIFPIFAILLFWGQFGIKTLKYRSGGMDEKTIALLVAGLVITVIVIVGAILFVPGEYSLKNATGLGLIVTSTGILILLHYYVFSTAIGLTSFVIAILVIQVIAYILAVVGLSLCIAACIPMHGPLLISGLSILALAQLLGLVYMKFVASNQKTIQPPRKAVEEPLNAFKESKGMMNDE
Sequence of Atrial natriuretic peptide receptor 1 (Homo sapiens) (P16066 whole entry, looked up): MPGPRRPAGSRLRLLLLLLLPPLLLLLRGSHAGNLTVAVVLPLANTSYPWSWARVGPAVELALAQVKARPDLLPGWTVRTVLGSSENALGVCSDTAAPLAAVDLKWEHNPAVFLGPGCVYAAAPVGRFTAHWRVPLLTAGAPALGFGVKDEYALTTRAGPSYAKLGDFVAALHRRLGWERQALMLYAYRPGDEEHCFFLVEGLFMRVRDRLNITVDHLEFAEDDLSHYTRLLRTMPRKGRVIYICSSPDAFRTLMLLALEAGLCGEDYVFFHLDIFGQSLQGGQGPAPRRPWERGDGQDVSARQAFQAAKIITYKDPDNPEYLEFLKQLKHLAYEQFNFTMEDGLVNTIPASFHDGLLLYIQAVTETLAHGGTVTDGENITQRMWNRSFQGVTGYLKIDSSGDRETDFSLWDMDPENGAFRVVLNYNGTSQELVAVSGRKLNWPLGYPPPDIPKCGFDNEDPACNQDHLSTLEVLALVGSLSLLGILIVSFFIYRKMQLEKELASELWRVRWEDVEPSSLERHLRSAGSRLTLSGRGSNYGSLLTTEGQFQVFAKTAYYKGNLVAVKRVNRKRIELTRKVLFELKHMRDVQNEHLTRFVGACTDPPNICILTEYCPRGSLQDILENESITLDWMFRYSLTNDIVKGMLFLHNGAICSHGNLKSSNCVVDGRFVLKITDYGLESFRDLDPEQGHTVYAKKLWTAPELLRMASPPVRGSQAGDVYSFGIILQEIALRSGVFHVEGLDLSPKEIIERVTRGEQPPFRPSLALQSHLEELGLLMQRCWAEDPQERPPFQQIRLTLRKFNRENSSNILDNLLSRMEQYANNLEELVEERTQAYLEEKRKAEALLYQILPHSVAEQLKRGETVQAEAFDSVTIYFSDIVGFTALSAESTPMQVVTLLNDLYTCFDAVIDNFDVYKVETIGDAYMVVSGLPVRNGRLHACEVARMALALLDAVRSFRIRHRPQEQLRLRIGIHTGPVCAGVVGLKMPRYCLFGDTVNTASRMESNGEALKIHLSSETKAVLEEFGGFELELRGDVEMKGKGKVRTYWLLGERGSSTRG
Sequence of Parathyroid hormone/parathyroid hormone-related peptide receptor (Homo sapiens) (Q03431 whole entry, looked up): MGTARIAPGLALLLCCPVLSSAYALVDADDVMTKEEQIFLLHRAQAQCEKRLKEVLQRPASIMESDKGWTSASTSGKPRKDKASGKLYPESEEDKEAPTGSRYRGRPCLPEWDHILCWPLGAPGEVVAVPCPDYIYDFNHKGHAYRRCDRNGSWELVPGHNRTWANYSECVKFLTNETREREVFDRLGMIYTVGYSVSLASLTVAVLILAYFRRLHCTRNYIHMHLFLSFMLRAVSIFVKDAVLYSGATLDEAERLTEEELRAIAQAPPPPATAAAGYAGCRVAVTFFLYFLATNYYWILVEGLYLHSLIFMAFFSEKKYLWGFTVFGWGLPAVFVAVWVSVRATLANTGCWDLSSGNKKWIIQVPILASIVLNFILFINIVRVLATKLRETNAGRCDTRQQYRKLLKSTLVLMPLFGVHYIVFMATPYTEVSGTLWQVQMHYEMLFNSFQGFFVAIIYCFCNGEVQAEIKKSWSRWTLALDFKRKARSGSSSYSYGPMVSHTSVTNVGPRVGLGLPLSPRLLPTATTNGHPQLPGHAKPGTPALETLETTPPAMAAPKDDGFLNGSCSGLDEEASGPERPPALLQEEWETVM

Regarding `CN(C)CCOC(C)(c1ccccc1)c1ccccn1` (stereo not given), the call in [1], in [4], in assay [5] and in [6] was inactive. The Potency entry in [2], in assay [3], in assay [7], in [8], in assay [9] and in assay [10] was “inactive” in each case. Moreover, the Potency result in [11], in assay [12], in assay [13], in assay [14], in assay [15] and in assay [16] was “inactive” in each case. The Potency result in assay [17], in assay [18], in [19] and in assay [20] was “inactive” each time.

Turning to `CC1=C(CC(=O)O)c2cc(F)ccc2/C1=C\c1ccc(S(C)=O)cc1` (stereo not given), in assay [1], the outcome was inactive. The Potency result in [2], in assay [3], in [7], in [8], in [9] and in [10] was “inactive” throughout. Further, the Potency result in assay [11], in assay [12], in [13], in [14], in assay [15] and in assay [16] was “inactive” throughout. For the same molecule, the Potency result in [17], in [18], in assay [19] and in assay [20] was “inactive” each time.

In the case of `OCc1cc(C(O)CNCCCCCCOCCCCc2ccccc2)ccc1O` (stereo not given), the molecule was called inactive in assay [1], in [4], in [5] and in [6]. The Potency entry in [2], in [3], in assay [7], in [15], in assay [16] and in assay [18] was “inactive” throughout. Moreover, in [19], the Potency entry was “inactive”. Further, the Potency in assay [11] is 21.1 µM (active).

Take `CC(C)(C)[C@]1(O)CCN2C[C@H]3c4ccccc4CCc4cccc(c43)[C@@H]2C1`: the molecule was called inactive in assay [1], in assay [4], in [5] and in [6]. Besides, the Potency entry in assay [2], in assay [3] and in assay [7] was “inactive” throughout.

Turning to `CNCC(O)c1ccc(O)c(O)c1` (stereo not given), the outcome in [1], in assay [4], in [5] and in assay [6] was inactive. Besides, the Potency entry in [2], in [3], in assay [7], in assay [8], in assay [9] and in assay [10] was “inactive” each time. For the same molecule, the Potency result in assay [13], in assay [14], in assay [15], in assay [18], in [19] and in [20] was “inactive” in each case. The Potency in assay [16] was 26.6 µM (active).

Regarding `CCCCC/C(C=O)=C\c1ccccc1`, the Potency result in assay [3], in [8], in [9], in assay [10], in assay [11] and in assay [12] was “inactive” each time. The Potency result in [13], in [14], in assay [15], in assay [17], in assay [18] and in assay [19] was “inactive” throughout. The values for the Potency in assay [16] and in assay [20] were 53.1 µM (active) and 0.155 µM (active), respectively.

On to `CCN(CC)CCCC(C)Nc1c2ccc(Cl)cc2nc2ccc(OC)cc12` (stereo not given), for which the molecule was classed as inactive in assay [1]. For the same molecule, the Potency result in assay [2], in assay [3], in [7] and in assay [8] was “inactive” in each case. The Potency was 21.1 µM (active) in assay [11], 27.6 µM (active) in assay [13], 15 µM (active) in assay [14] and 5.45 µM (active) in [17].

As to `NC1[C@H]2CN(c3nc4c(cc3F)c(=O)c(C(=O)O)cn4-c3ccc(F)cc3F)C[C@@H]12` (stereo not given in full), the Potency result in assay [3], in assay [10], in [12], in [14], in assay [15] and in assay [16] was “inactive” each time. The outcome in assay [4] and in assay [6] was inactive. For the same molecule, in assay [11], the Potency was 13.3 µM (active).
